Structures are written as SMILES. About 83,000 compounds went through this panel and 20% of them were active in at least one assay; those are over-represented in the sample as a whole.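 96-well plates, one dose, 48 hours. Percent growth reported; active if below 10.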 A number with no mark means an inactive call. Calls of active or inactive are those of the source.

Some test systems named below: SK-MEL-2 melanoma; EKVX NSCLC; SN12C renal; UO-31 renal; TK-10 renal; ACHN renal; CAKI-1 renal; A498 renal; CCRF-CEM leukemia; MOLT-4 leukemia; RPMI-8226 leukemia; OVCAR-8 ovarian; OVCAR-5 ovarian; OVCAR-4 ovarian; SK-OV-3 ovarian; IGROV1 ovarian; HS 578T breast; NCI/ADR-RES ovarian; OVCAR-3 ovarian.
Common to all, as to test: NCI-60 one-dose screen, 48 h (100 = growth as untreated, 0 = no growth, -100 = all killed)
Holding throughout (settings): 10 µM unless noted

Regarding `CS(=O)(=O)c1ccc(Nc2nc(N[C@H]3CCCC[C@H]3N)nc3cc[nH]c(=O)c23)cc1`, the growth was -40% (active) with SK-MEL-2 melanoma; 13.5% in the experiment on EKVX NSCLC; 3.77% (active) in the experiment on SN12C renal; 108% in the experiment on UO-31 renal; 44.6% with TK-10 renal; 95.2% in the experiment on ACHN renal. Besides, the growth was 90.7% with CAKI-1 renal; 51.8% with A498 renal; 3.99% (active) in the experiment with CCRF-CEM leukemia; 3.74% (active) with MOLT-4 leukemia; 62.9% in the experiment on RPMI-8226 leukemia; 13.6% in the experiment with OVCAR-8 ovarian. The growth is -6.49% (active) in the experiment on OVCAR-5 ovarian; -3.9% (active) in the experiment on OVCAR-4 ovarian; 32.8% with SK-OV-3 ovarian; 1.3% (active) in the experiment on IGROV1 ovarian; 22.2% with HS 578T breast; 102% in the experiment on NCI/ADR-RES ovarian.

On to `CCc1ccccc1-n1c(N)c(C#N)c(-c2ccc(N(C)C)cc2)c(C#N)c1=O`, for which the growth is 112% in the experiment on SK-MEL-2 melanoma; 90.4% in the experiment with EKVX NSCLC; 96.8% in the experiment with SN12C renal; 85.3% in the experiment on UO-31 renal; 99.6% with TK-10 renal; 94.8% in the experiment on ACHN renal. Besides, the growth with CAKI-1 renal was 93.6%; in the experiment on A498 renal, 94.2%; with CCRF-CEM leukemia, -30.8% (active); in the experiment with MOLT-4 leukemia it was 117%; in the experiment on RPMI-8226 leukemia, 74.7%; in the experiment on OVCAR-8 ovarian it was 101%. Also, the growth is 97% in the experiment with OVCAR-5 ovarian; 99% with OVCAR-4 ovarian; 107% in the experiment on SK-OV-3 ovarian; 90.8% with IGROV1 ovarian; 97% with OVCAR-3 ovarian; 92.2% with HS 578T breast. Besides, the growth in the experiment on NCI/ADR-RES ovarian is 94.8%.

Take `Cc1cccc(NC(=O)N/C(N)=N/c2nc(C)c(C)s2)c1`: the growth is 43.7% with SK-MEL-2 melanoma; 55.8% in the experiment on EKVX NSCLC; 57.6% with SN12C renal; 64.3% in the experiment on UO-31 renal; 96.3% in the experiment on TK-10 renal; 63.4% in the experiment with ACHN renal. Moreover, the growth in the experiment with CAKI-1 renal is 30.6%; in the experiment on A498 renal it was 20%; in the experiment with CCRF-CEM leukemia, 53.5%; in the experiment on MOLT-4 leukemia it was 21.9%; with RPMI-8226 leukemia, 28.8%; in the experiment on OVCAR-8 ovarian, 58%. Also, the growth was 82.3% in the experiment with OVCAR-5 ovarian; 76% in the experiment with OVCAR-4 ovarian; 65.6% in the experiment with SK-OV-3 ovarian; 47.5% with IGROV1 ovarian; 39.8% in the experiment on OVCAR-3 ovarian; 43.9% in the experiment with HS 578T breast. In the experiment with NCI/ADR-RES ovarian, the growth was 25.3%.

`CCOC(=O)c1c(-c2ccc(Cl)cc2)c(C#N)c(=O)n(-c2ccccc2CC)c1N`: the growth with SK-MEL-2 melanoma was 114%; in the experiment with EKVX NSCLC it was 90.6%; with SN12C renal it was 92.1%; in the experiment on UO-31 renal, 71.6%; in the experiment with TK-10 renal, 117%; in the experiment with ACHN renal, 89.5%. The growth in the experiment with CAKI-1 renal was 105%; with A498 renal, 97.5%; in the experiment on CCRF-CEM leukemia, 17.7%; in the experiment on MOLT-4 leukemia it was 70.3%; in the experiment with RPMI-8226 leukemia, 69.3%; with OVCAR-8 ovarian, 87.1%. Further, the growth in the experiment on OVCAR-5 ovarian was 92.6%; in the experiment with OVCAR-4 ovarian, 98.1%; in the experiment with SK-OV-3 ovarian, 102%; with IGROV1 ovarian, 99.8%; with OVCAR-3 ovarian, 87.8%; in the experiment on HS 578T breast, 102%. Besides, the growth in the experiment on NCI/ADR-RES ovarian was 91.9%.

Regarding `COc1cccc(-c2nc3sccn3c2/C=C/C(=O)c2ccc(C(F)(F)F)cc2)c1`, the growth is 79.1% in the experiment on SK-MEL-2 melanoma; 94.2% in the experiment with EKVX NSCLC; 76.7% in the experiment with SN12C renal; 56.3% in the experiment with UO-31 renal; 89.7% in the experiment with TK-10 renal; 94.7% in the experiment with ACHN renal. The growth was 84.7% in the experiment with CAKI-1 renal; 52.7% in the experiment with A498 renal; 66.8% with CCRF-CEM leukemia; 48.5% in the experiment with MOLT-4 leukemia; 46.5% in the experiment with RPMI-8226 leukemia; 81.1% in the experiment on OVCAR-8 ovarian. For the same compound, the growth with OVCAR-5 ovarian was 92.5%; in the experiment on OVCAR-4 ovarian it was 92.9%; in the experiment with SK-OV-3 ovarian it was 77.3%; in the experiment with IGROV1 ovarian it was 92.8%; in the experiment on OVCAR-3 ovarian, 78.9%; with HS 578T breast, 80%. Further, in the experiment with NCI/ADR-RES ovarian, the growth was 89.8%.

Turning to `COc1ccc(N=Nc2ccc(O)c(=O)cc2)cc1`, the growth in the experiment on SK-MEL-2 melanoma is 19.7%; in the experiment with EKVX NSCLC, 4.69% (active); with SN12C renal, 6.7% (active); with UO-31 renal it was 1.08% (active); with TK-10 renal, 44.3%; in the experiment on ACHN renal, 4.83% (active). Further, the growth is 11.1% with CAKI-1 renal; 82.4% with A498 renal; 15.8% in the experiment with CCRF-CEM leukemia; -18.4% (active) in the experiment with MOLT-4 leukemia; 9.86% (active) in the experiment on RPMI-8226 leukemia; 9.87% (active) in the experiment with OVCAR-8 ovarian. Further, the growth with OVCAR-5 ovarian was 47.8%; in the experiment with OVCAR-4 ovarian, 31.8%; with SK-OV-3 ovarian, 16.5%; in the experiment on IGROV1 ovarian, 15.1%; in the experiment on OVCAR-3 ovarian, 16.2%; with HS 578T breast, 30.7%. Moreover, the growth in the experiment with NCI/ADR-RES ovarian was -29% (active).

In the case of `CCC1(C2CCCC2)NC(=O)NC1=O` (configuration not stated), the growth with SK-MEL-2 melanoma is 102%; in the experiment on EKVX NSCLC, 105%; in the experiment on SN12C renal, 99%; in the experiment on UO-31 renal, 87.4%; in the experiment with TK-10 renal, 113%; in the experiment on ACHN renal it was 93.8%. Further, the growth is 100% in the experiment on CAKI-1 renal; 100% in the experiment with A498 renal; 87.8% with CCRF-CEM leukemia; 110% with MOLT-4 leukemia; 91.3% in the experiment on RPMI-8226 leukemia; 109% with OVCAR-8 ovarian. Besides, the growth was 80.5% with OVCAR-5 ovarian; 113% in the experiment with OVCAR-4 ovarian; 112% in the experiment on SK-OV-3 ovarian; 97.5% with IGROV1 ovarian; 111% in the experiment on OVCAR-3 ovarian; 98.9% with HS 578T breast. In addition, the growth in the experiment with NCI/ADR-RES ovarian is 109%.
